The values below come from the supplement of paper PMC10037445.

The full ranking holds about 2,900 compounds; the median of “NF-kB SEAP reporter activity, fold change vs agonist alone” is about 0.99, and the highest 2% start at about 2.6. The sample as a whole holds a higher share of the highest values than the screen did.

In test [1] the test system is RAW-Dual. In words: NF-kB SEAP reporter activity, fold change vs agonist alone; cytotoxicity flag (confluency mask): not cytotoxic; higher = enhanced NF-kB activity. The method, boiled down:
(§1)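 After 50 nL of library stock was delivered by pin tool to RAW-Dual macrophages (50,000 cells/well, DMEM, 384-well plates), a PRR agonist was added 1 h later and the plates were kept at 37 °C, 5% CO2. Twenty hours later, IRF was read from supernatant by QuantiLuc luminescence and NF-κB by QuantiBlue absorbance at 620 nm. Reporter activity is stated as fold change over agonist-alone wells. Wells with IncuCyte confluency under 70% of agonist controls in both mask sets were counted as cytotoxic.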

The subject of test [2] is RAW-Dual. In words: NF-kB SEAP reporter activity, fold change vs agonist alone; higher = enhanced NF-kB activity. Conditions: library stock concentration (final ~1000-fold dilution): 10 mM, cytotoxicity flag (confluency mask): not cytotoxic. A digest of the protocol: as §1
Where [3] appears, read: agonist: ODN 1826 (TLR9) 0.5 ug/mL.
Setting [4] is: agonist: Pam2CSK4 (TLR2/6) 0.1 ug/mL.
The mark [5] stands for this setting: agonist: Pam3CSK4 (TLR2/1) 0.1 ug/mL.

Take `COc1cc(CCC(=O)CC(O)CCc2ccc(O)c(OC)c2)ccc1O` (stereo unspecified) (library stock concentration (final ~1000-fold dilution): 10 mM): the “NF-kB SEAP reporter activity” value in the test with RAW-Dual [1] (agonist: LPS (TLR4) 0.1 ug/mL) amounted to 1.4; in the test on RAW-Dual [1] (setting [3]) it was 1.07; in the test on RAW-Dual [1] (setting [4]), 0.979; in the test with RAW-Dual [1] (setting [5]) it was 1.25.
For `COc1cc(CCC(=O)CC(O)CCc2ccc(O)c(OC)c2)ccc1O` (stereo unspecified), the results for the “NF-kB SEAP reporter activity” value with RAW-Dual [2] (agonist: Imiquimod (TLR7) […]) and in the test on RAW-Dual [2] (agonist: MPLA (TLR4) […]) were 1.04 and 1.1, respectively.
For `COC(=O)C1=C(C)NC(C)=C(C(=O)OC2CCCN(Cc3ccccc3)C2)C1c1cccc([N+](=O)[O-])c1.Cl` (stereo unspecified), the entries for the “NF-kB SEAP reporter activity” value in the test with RAW-Dual [2] (agonist: Imiquimod (TLR7) […]) and in the test with RAW-Dual [2] (agonist: MPLA (TLR4) […]) were 0.718 and 0.978, respectively.
In the case of `COC(=O)C1=C(C)NC(C)=C(C(=O)OC2CCCN(Cc3ccccc3)C2)C1c1cccc([N+](=O)[O-])c1.Cl` (stereo unspecified) (library stock concentration (final ~1000-fold dilution): 10 mM), the “NF-kB SEAP reporter activity” value in the test on RAW-Dual [1] (agonist: LPS (TLR4) 0.1 ug/mL) came to 1.22; in the test with RAW-Dual [1] (setting [3]), 0.381; in the test with RAW-Dual [1] (setting [4]), 0.365; in the test with RAW-Dual [1] (setting [5]), 0.368.
As to `CN(C)CCOc1ccc(-c2nc(-c3ccncc3)c(-c3ccc4c(c3)CC/C4=N\O)[nH]2)cc1`, the figures for the “NF-kB SEAP reporter activity” value with RAW-Dual [2] (agonist: Imiquimod (TLR7) […]) and in the test with RAW-Dual [2] (agonist: MPLA (TLR4) […]) were 0.946 and 1.02, respectively.
The corresponding values for `OCCn1cc(-c2ccc3c(c2)CC/C3=N\O)c(-c2ccncc2)n1` are 1.65 and 1.57.
For the molecule `OCCn1cc(-c2ccc3c(c2)CC/C3=N\O)c(-c2ccncc2)n1` (library stock concentration (final ~1000-fold dilution): 10 mM), the “NF-kB SEAP reporter activity” value was determined as 2.47 in the test with RAW-Dual [1] (agonist: LPS (TLR4) 0.1 ug/mL), 1.5 with RAW-Dual [1] (setting [3]), 1.34 in the test on RAW-Dual [1] (setting [4]) and 2.22 in the test with RAW-Dual [1] (setting [5]).
In the same order, the values of `CN(C)CCOc1ccc(-c2nc(-c3ccncc3)c(-c3ccc4c(c3)CC/C4=N\O)[nH]2)cc1` (library stock concentration (final ~1000-fold dilution): 10 mM) are 5, 0.964, 1.49 and 0.882.
Turning to `CS(=O)(=O)c1ccc(Oc2cc(F)cc(C#N)c2)c2c1C(O)C(F)(F)C2` (stereo unspecified), the entries for the “NF-kB SEAP reporter activity” value in the test on RAW-Dual [2] (agonist: Imiquimod (TLR7) […]) and with RAW-Dual [2] (agonist: MPLA (TLR4) […]) were 1.03 and 1.16, respectively.
In the case of `CS(=O)(=O)c1ccc(Oc2cc(F)cc(C#N)c2)c2c1C(O)C(F)(F)C2` (stereo unspecified) (library stock concentration (final ~1000-fold dilution): 10 mM), the “NF-kB SEAP reporter activity” value amounted to 1.07 in the test with RAW-Dual [1] (agonist: LPS (TLR4) 0.1 ug/mL), 1.35 with RAW-Dual [1] (setting [3]), 1.01 with RAW-Dual [1] (setting [4]) and 1.2 in the test with RAW-Dual [1] (setting [5]).
As for `COc1ccc(CCNCC(O)COc2cccc(C)c2)cc1OC.Cl` (stereo unspecified), in the test on RAW-Dual [2] (agonist: MPLA (TLR4) […]), the “NF-kB SEAP reporter activity” value stood at 1.06.
As for `COc1ccc(CCNCC(O)COc2cccc(C)c2)cc1OC.Cl` (stereo unspecified) (library stock concentration (final ~1000-fold dilution): 10 mM), the “NF-kB SEAP reporter activity” value with RAW-Dual [1] (agonist: LPS (TLR4) 0.1 ug/mL) turned out to be 1.02; in the test on RAW-Dual [1] (setting [3]) it was 0.846; in the test with RAW-Dual [1] (setting [4]) it was 0.999; in the test on RAW-Dual [1] (setting [5]) it was 1.08.
In the case of `COc1ccccc1N1CCN(CC(O)COc2cccc3ccccc23)CC1.Cl.Cl` (stereo unspecified), the “NF-kB SEAP reporter activity” value amounted to 1.01 in the test on RAW-Dual [2] (agonist: Imiquimod (TLR7) […]) and 0.766 in the test with RAW-Dual [2] (agonist: MPLA (TLR4) […]).
With `COc1ccccc1N1CCN(CC(O)COc2cccc3ccccc23)CC1.Cl.Cl` (stereo unspecified) (library stock concentration (final ~1000-fold dilution): 10 mM), the “NF-kB SEAP reporter activity” value in the test on RAW-Dual [1] (agonist: LPS (TLR4) 0.1 ug/mL) came out at 0.815; with RAW-Dual [1] (setting [3]) it was 0.929; in the test with RAW-Dual [1] (setting [4]) it was 0.819; with RAW-Dual [1] (setting [5]) it was 0.805.
The corresponding values for `O=C(NO)c1ccc(CC(=O)N(CCO)c2ccccc2)cc1` (library stock concentration (final ~1000-fold dilution): 10 mM) are 1.94, 1.74, 0.801 and 1.21.
Take `COc1cc(C(=O)N(CCCc2ccccc2)Cc2ccc(CC(=O)O)cc2)cc(OC)c1C` (library stock concentration (final ~1000-fold dilution): 10 mM): the “NF-kB SEAP reporter activity” value is 1.19 in the test with RAW-Dual [1] (agonist: LPS (TLR4) 0.1 ug/mL), 0.976 in the test with RAW-Dual [1] (setting [3]), 0.823 in the test on RAW-Dual [1] (setting [4]) and 0.908 in the test on RAW-Dual [1] (setting [5]).
As to `O=C(NO)c1ccc(CC(=O)N(CCO)c2ccccc2)cc1`, the entries for the “NF-kB SEAP reporter activity” value with RAW-Dual [2] (agonist: Imiquimod (TLR7) […]) and in the test with RAW-Dual [2] (agonist: MPLA (TLR4) […]) were 1.15 and 1.79, respectively.
